Data as given in PubChem BioAssay.
Active and inactive are the calls of the source.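 Rule for the calls: active = compounds that lower survival of DLD-1 colon cancer cells in the luminescence readout, no cutoff given; inactive = the rest.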

Test: NPC library primary testing for decreased DLD-1 cell viability via CellTiter-Glo (AID 1117346)
Details: DLD-1 viability, CellTiter-Glo luminescence; at 20 µM (top of the series)

SMILES | viability decrease (inhibition)
Cc1ncc(COP(=O)(O)O)c(C=O)c1O | 3.4% (inactive)
CCCCCOc1ccc(C2SC(=O)NC2=O)cc1OCC (centres undefined) | 11.8% (inactive)
CC1(C)S[C@@H]2[C@H](NC(=O)Cc3ccccc3)C(=O)N2[C@H]1C(=O)O (tested in a mixture with another compound) | -12.1% (inactive)
CC[C@@]1(c2ccccc2)NC(=O)N(C)C1=O | -9.4% (inactive)
CC(=O)CCC(=O)O | -8.6% (inactive)
C=Cc1c(C)c2cc3nc(cc4[nH]c(cc5nc(cc1[nH]2)C(C)=C5CCC(=O)O)c(CCC(=O)OC)c4C)[C@@]1(C)C3=CC=C(C(=O)OC)[C@@H]1C(=O)OC | 99.9% (active)
CS(=O)(=O)c1ccc(-c2cn3ccccc3n2)cc1 | 13.5% (inactive)
C[C@@H]1C[C@H]2[C@@H]3CCC4=CC(=O)C=C[C@]4(C)[C@@]3(F)[C@@H](O)C[C@]2(C)[C@@]1(O)C(=O)COC(=O)c1ccncc1 | -18.6% (inactive)
COc1cc(S(N)(=O)=O)cc(C(=O)O)c1OC | -9.9% (inactive)
C/C=C/C=N/NC(=O)c1ccncc1 | -3.65% (inactive)
Cc1ccccc1N1CCN(CCc2nnc3n2CCCC3)CC1 | 7.3% (inactive)
O=C(CCOCCOCCOCCOCCC(=O)Nc1c(I)cc(I)c(C(=O)O)c1I)Nc1c(I)cc(I)c(C(=O)O)c1I | -2.6% (inactive)
O=C(CN1CCNCC1)NC1CCCCC1 | 4.5% (active)
CCN1C(=O)c2ccccc2C1Nc1ccc(OCCN2CCCCC2)cc1 (centres undefined) | -3.1% (inactive)
CCCCCCCCCCC(CO)CCCCCCCC (centres undefined) | -17.6% (inactive)
COc1ccnc2c1CCCCC2S(=O)c1nc2ccccc2[nH]1 (centres undefined) | 11.3% (inactive)
COC1=C(OC)C(=O)C(CC=C(C)CCC=C(C)CCC=C(C)CCC=C(C)CCC=C(C)CCC=C(C)CCC=C(C)CCC=C(C)CCC=C(C)CCC=C(C)C)=C(C)C1=O | 1.9% (inactive)
O=[N+]([O-])c1ccc(Oc2ccc(N=C=S)cc2)cc1 | 100% (active)
Oc1ccccc1-c1nnco1 | -0.7% (inactive)
CCCCC(C)(O)CC=C[C@H]1[C@H](O)CC(=O)[C@H]1CCCCCCC(=O)OC (some centres undefined) | 66.4% (active)

SMILES | viability decrease (inhibition)
Cc1ccc(/C=N/n2c(-c3ccccc3)csc2=S)cc1 | 37.1% (inactive)
Nc1ccc(C(=O)OCC(O)CO)cc1 (centres undefined) | -3.4% (inactive)
Cc1cc(N)c2cc(NC(=O)Nc3ccc4nc(C)cc(N)c4c3)ccc2n1 | 94.2% (active)
CNC(=O)c1c(I)c(NC(=O)CCCCC(=O)Nc2c(I)c(C(=O)O)c(I)c(C(=O)NC)c2I)c(I)c(C(=O)O)c1I | -2.4% (inactive)
CCCCCCCCCCCCCCCCCCO | -5.65% (inactive)
CC1c2ccccc2CN1NC(=O)c1ccc(Cl)c(S(N)(=O)=O)c1 (centres undefined) | -10.8% (inactive)
CCN[C@@H]1C[C@H](N)[C@@H](OC2OC(CN)=CCC2N)[C@H](O)[C@H]1O[C@H]1OC[C@](C)(O)[C@H](NC)[C@H]1O (some centres undefined) | 3.7% (inactive)
Oc1ccccc1C=NCc1ccccc1 | 0.75% (inactive)
C=Cc1ccccc1 | 1.7% (inactive)
O=C(Nc1ccc(Cl)cc1)Nc1ccc(Cl)c(C(F)(F)F)c1 | 102% (active)
CCOC(=O)c1ccc(O)c(O)c1 | 56.4% (active)
C=CCNc1nc(NCC=C)nc(N2CCN(C(c3ccc(F)cc3)c3ccc(F)cc3)CC2)n1 | 49.4% (inactive)
O=S(=O)(O)c1ccc(O)cc1 | -5.95% (inactive)
CCNC(=O)NCCCOc1cccc(CN2CCCCC2)c1 | -12.6% (inactive)
CC(C)(C)c1ccc2c(S(=O)(=O)O)c(C(C)(C)C)ccc2c1 | -14.4% (inactive)
NCC(=O)O | 7.4% (inactive)
CN1N=C(C(N)=O)CCC1=O | 10.1% (inactive)
Oc1cc(O)cc(O)c1 | -3.4% (inactive)
CCOC(=O)c1ccc(OCCN2C[C@H](O)[C@@H](O)[C@H](O)[C@H]2CO)cc1 | -12.5% (inactive)
